This is an account of results in PubChem BioAssay (NCATS).

Several values for one entry are separate records, joined by “and”; a condition that tells them apart may be missing. Equal entries are not always repeated. Inconclusive results are not listed. Activity calls are given as the source filed them. Unless noted, calls follow the shape of the dose curve; as a rule, active = well fitted curve in the direction sought with a large enough effect; inconclusive = small, poorly fitted or top-dose-only effect, or another doubt; inactive = no such curve, though single readings can be large; an effect the other way counts as inactive or inconclusive.

Cytochrome P450 2C9 (Homo sapiens), sequence (P11712 whole entry, looked up): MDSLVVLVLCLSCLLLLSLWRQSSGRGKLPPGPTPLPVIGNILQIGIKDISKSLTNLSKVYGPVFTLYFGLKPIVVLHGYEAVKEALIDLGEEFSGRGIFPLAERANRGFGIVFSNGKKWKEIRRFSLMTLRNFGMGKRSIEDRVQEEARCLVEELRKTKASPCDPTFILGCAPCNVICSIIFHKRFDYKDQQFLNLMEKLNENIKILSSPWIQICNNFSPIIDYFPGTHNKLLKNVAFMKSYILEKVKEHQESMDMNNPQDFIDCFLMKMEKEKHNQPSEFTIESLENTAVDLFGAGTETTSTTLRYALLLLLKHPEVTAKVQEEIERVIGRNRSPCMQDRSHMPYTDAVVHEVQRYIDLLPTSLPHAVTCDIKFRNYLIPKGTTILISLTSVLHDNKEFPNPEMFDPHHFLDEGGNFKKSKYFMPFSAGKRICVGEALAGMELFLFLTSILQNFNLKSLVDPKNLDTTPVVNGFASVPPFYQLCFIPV

System in the first assay: not listed separately
Briefly: Primary qHTS for small molecule stabilizers of the endoplasmic reticulum resident proteome: Secreted ER Calcium Modulated Protein (SERCaMP) assay (AID 1508630). The following applies: SH-SY5Y GLuc-SERCaMP (Gaussia luciferase released on ER calcium loss) secretion, thapsigargin, luminescence; series mostly up to 38.4 µM. Put shortly:
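GLuc-SERCaMP-expressing SH-SY5Y cells, pretreated 16 h with compound, are challenged with thapsigargin to empty ER calcium stores; after 4 h, coelenterazine is added directly to the medium and luminescence is imaged.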
(In qHTS, concentration-response curves come from the screen itself.)
Take `COC(=O)[C@]12CCC(C)(C)C[C@@H]1[C@@H]1C(=O)C=C3[C@@]4(C)C=C(C#N)C(=O)C(C)(C)[C@@H]4CC[C@@]3(C)[C@]1(C)CC2`: the Potency entry was “inactive”. On to `CC[C@H](CO)Nc1nc(NCc2ccccc2)c2ncn(C(C)C)c2n1`, for which the Potency entry is “inactive”. For the molecule `C[C@H]1C[C@@H]2[C@@H]([C@@H](O)C[C@@]3(C)[C@H]2CC[C@]3(O)C(=O)CO)[C@@]2(C)C=CC(=O)C=C12`, the Potency result was “inactive”. For the molecule `O=C(C=Cc1c(C(=O)O)[nH]c2cc(Cl)cc(Cl)c12)Nc1ccccc1`, the Potency result is “inactive”. In the case of `CS(=O)(=O)N1CCN(Cc2cc3nc(-c4cccc5[nH]ncc45)nc(N4CCOCC4)c3s2)CC1`, the Potency entry is “inactive”.

For `O=c1[nH]nc(Sc2ncc([N+](=O)[O-])s2)n1-c1ccc2c(c1)OCCO2`, the Potency result was “inactive”. The same measure, in the same setting: the value for `CN1CC[C@@H](c2c(O)cc(O)c3c(=O)cc(-c4ccccc4Cl)oc23)[C@@H](O)C1` was “inactive”.

A further assay has as its target Cytochrome P450 2C9 (Homo sapiens) (UniProt P11712). Briefly: Cytochrome P450 family 2 subfamily C member 9 (CYP2C9) small molecule antagonists: luciferase biochemical (cell-free) qHTS assay (AID 1645842; active = well fitted curve in the direction sought with a large enough effect in the repeat runs; an effect the other way counts as inactive or inconclusive; also: potency is read from the fitted curve at half-maximal effect; nearly all actives have a fitted effect of over 55% in size). The following applies: P450-Glo CYP2C9 enzyme assay, luciferin luminescence; series mostly up to 57.4 µM. A digest of the protocol:
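Luminescence, after 20 min with luciferin detection reagent, reflected CYP2C9 turnover during a 1 h NADPH-driven reaction at 37C. Enzyme-substrate mix contained 0.4% bovine serum albumin and was preincubated with compound 10 min at room temperature.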
`Cc1c(C)n(Cc2ccc(-c3ccccc3C(=O)O)cc2)c2ccc(C(=O)N[C@@H](C)c3ccc([N+](=O)[O-])cc3)cc12`: the Potency was 15.1 µM (active). On the same count and under the same terms, the value for `Cn1c(CNc2ccc(C(=N)N)cc2)nc2cc(C(=O)N(CCC(=O)O)c3ccccn3)ccc21` was 10.7 µM (active); that for `Clc1cccc(-n2nnnc2NCc2ccccc2Oc2ccccn2)c1Cl` was 6.01 µM (active). Turning to `CCOC(=O)C1=C(C)NC2=C(C(=O)CC(C)(C)C2)C1c1ccc(-c2ccccc2)cc1` (stereo unspecified), the Potency is 2.68 µM (active).

System in a further assay: not listed separately
Kind of assay: Primary qHTS for inhibitors of nuclear receptor binding SET domain protein 2 (NSD2) in an isogenic RCH-ACV NSD2 p.E1099K mutant (9B) (AID 1645876). Also: nearly all actives have a fitted effect of over 70% in size. Also: potency is read from the fitted curve at half-maximal effect. The following applies: RCH-ACV (leukaemia line) NSD2 E1099K (9B) viability, CellTiter-Glo, 72 h; series mostly up to 44.9 µM.
In the case of `CN1c2cc(O)c(N=NC(N)=O)cc2CC1S(=O)(=O)O` (stereo unspecified), the Potency entry was “inactive”. With `CN(C)CCCN=c1c2ccccc2n(C)c2[nH]c(=O)n(C)c(=O)c12`, the Potency is 13.2 µM (active). Turning to `Clc1ccc2ncc(-c3cccc(NC4CNC4)n3)n2c1`, the Potency entry was “inactive”.

On to `CC[C@H](CO)Nc1nc(NCc2ccccc2)c2ncn(C(C)C)c2n1`, for which the Potency was 14.8 µM (active). Still for that read-out and setting: the value for `O=C(c1cncc(Br)c1)N1CCC(N2CCCC2)CC1` was “inactive”; that for `O=C(NC1CCNCC1)c1[nH]ncc1NC(=O)c1c(Cl)cccc1Cl` was 0.662 µM (active); that for `O=C(NCCCNc1nc(Nc2cccc(NC(=O)N3CCCC3)c2)ncc1I)c1cccs1` was 5.8 µM (active) and 1.48 µM (active).

On to `N#Cc1c(O)c2c(-c3ccc(-c4ccccc4O)cc3)csc2[nH]c1=O`, for which the Potency result was “inactive”. Turning to `O=C(O)CCCc1c[nH]c2ccccc12`, the Potency result was “inactive”. Still for that read-out and setting: in the case of `O=c1[nH]nc(Sc2ncc([N+](=O)[O-])s2)n1-c1ccc2c(c1)OCCO2` it was 7.42 µM (active); in that of `C[C@]1(CO)CN(c2cc(C(=O)Nc3ccc4c(c3)-c3c(c(C(N)=O)nn3-c3ccc(F)cc3)CC4)c(Cl)cn2)C[C@@]1(C)CO`, 3.25 µM (active). Turning to `Cc1cn(-c2cc(NC(=O)c3ccc(C)c(Nc4nccc(-c5cccnc5)n4)c3)cc(C(F)(F)F)c2)cn1`, the Potency was 8.2 µM (active) and 11.8 µM (active).

Regarding `Cn1c(CNc2ccc(C(=N)N)cc2)nc2cc(C(=O)N(CCC(=O)O)c3ccccn3)ccc21`, the Potency entry was “inactive”. The same measure, in the same setting: the value for `COc1ccc(OC)c(-c2nnc3ccc(-c4ccc(OC)c(O[C@@H]5CCOC5)c4)nn23)c1` was 3.72 µM (active); that for `Cc1ccc(S(=O)(=O)Nc2cc(Cl)ccc2C(=O)Nc2nc(-c3ccccc3)cs2)cc1` was “inactive”; that for `O=C(NCCS(=O)(=O)c1ccc(C(F)(F)F)cn1)c1ccc(Cl)cc1` was “inactive”.

In the case of `Cc1nc(N)ncc1-c1nc(N2CCOCC2)c2sc(C(C)(C)O)cc2n1`, the Potency was 81.7 nM (active) and 590 nM (active). As to `CC(=O)Nc1nc(C)c(-c2ccc(Cl)c(S(=O)(=O)NCCO)c2)s1`, the Potency was 1.32 µM (active).

`Cc1ccc(-c2ncn(-c3ccc(Nc4nccc(-c5cccc(N6CCOCC6)c5)n4)cc3)n2)cn1`: the Potency is 1.05 µM (active). With `COC(=O)Nc1ccc(-c2nc(N3CCOCC3)c3cnn(C4CCN(Cc5cccnc5)CC4)c3n2)cc1`, the Potency was 0.833 µM (active).

On to `Cn1c(=O)n(-c2ccc(C(C)(C)C#N)cc2)c2c3cc(-c4cnc5ccccc5c4)ccc3ncc21`, for which the Potency is 103 nM (active) and 38.2 nM (active). On the same count and under the same terms, the value for `O=C(CCCCCCC(=O)Nc1ccc([C@H]2O[C@@H](CSc3nc(-c4ccccc4)c(-c4ccccc4)o3)C[C@@H](c3ccc(CO)cc3)O2)cc1)NO` was 2.58 µM (active) and 4.28 µM (active); that for `CC(C)c1ccccc1Cc1cc(C(=O)Nc2ccc(S(=O)(=O)c3ccccc3C(C)(C)C)cc2)c(O)c(O)c1O` was 13.2 µM (active). `CCCCCCCCCC(=O)N[C@@H](Cc1c[nH]c2ccccc12)C(=O)N[C@H](CC(N)=O)C(=O)N[C@@H](CC(=O)O)C(=O)N[C@@H]1C(=O)NCC(=O)N[C@@H](CCCN)C(=O)N[C@@H](CC(=O)O)C(=O)N[C@H](C)C(=O)N[C@@H](CC(=O)O)C(=O)NCC(=O)N[C@H](CO)C(=O)N[C@@H]([C@@H](C)CC(=O)O)C(=O)N[C@@H](CC(=O)c2ccccc2N)C(=O)O[C@@H]1C`: the Potency result was “inactive”. `CN1CC[C@@H](c2c(O)cc(O)c3c(=O)cc(-c4ccccc4Cl)oc23)[C@@H](O)C1`: the Potency is 0.372 µM (active).
